The record followed here is PubChem BioAssay (Tox21).

Structures are written as SMILES. Values without a mark were called inactive. Records with an inconclusive call do not appear. Active and inactive are the calls of the source. Unless noted, calls come from the whole dose curve; as a rule, active = well fitted curve in the direction sought with a large enough effect in the repeat runs; inconclusive = weak or mixed curves; inactive = no such curve, though single readings can be large; an effect the other way counts as inactive or inconclusive.

Assay [1] can be described thus: qHTS assay to test for compound auto fluorescence at 535 nm (green) in HEK293 cells (AID 720680). For orientation: Quantitative high-throughput screening tests each substance at several concentrations.
The nature of assay [2]: qHTS assay to test for compound auto fluorescence at 535 nm (green) in HEK293 cell free culture (AID 720682). The method in brief:
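Read-out: 485/535 nm fluorescence intensity, calibrated against fluorescein. Medium only (DMEM + 10% FBS, no cells); test compound or DMSO vehicle added by pintool before plate reading.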

Assay [3] can be described thus: qHTS assay to test for compound auto fluorescence at 590 nm (red) in HEK293 cell free culture (AID 720683). The method in brief:
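Cell-free wells of DMEM with 10% FBS received compound, and intrinsic fluorescence was read at excitation/emission 540/590 nm. Values expressed as equivalence to Rose Bengal sodium.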

Assay [4] can be described thus: qHTS assay to test for compound auto fluorescence at 590 nm (red) in HepG2 cell free culture (AID 720684). The method in brief:
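Compounds are added to culture medium (MEM, 10% FBS) lacking cells, then fluorescence is read at excitation 540 nm, emission 590 nm, with Rose Bengal sodium as the equivalency standard.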

Assay [5] is described as follows: qHTS assay to test for compound auto fluorescence at 460 nm (blue) in HepG2 cell free culture (AID 720685). In a few lines: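 Compound (23 nL) or DMSO pinned into cell-free MEM with 10% FBS; blue fluorescence read at 405/460 nm excitation/emission, expressed as auto-fluorescence equivalency to triamterene.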
Assay [6] in a line: qHTS assay to test for compound auto fluorescence at 535 nm (green) in HepG2 cell free culture (AID 720686).
The nature of assay [7]: qHTS assay to test for compound auto fluorescence at 460 nm (blue) in HepG2 cells (AID 720687). The method in brief: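 HepG2 cells in MEM with 10% FBS, attached overnight at 37 C, were exposed to compound or DMSO for 1 hr at 37 C, 5% CO2. Blue fluorescence was read at 405/460 nm, with triamterene as reference fluorophore.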
In assay [8] the target is Glucocorticoid receptor (Homo sapiens) (UniProt P04150). Kind of assay: qHTS assay to identify small molecule agonists of the glucocorticoid receptor (GR) signaling pathway (AID 720691; active = well fitted activation curve with a large enough effect in the signal ratio in the repeat runs, not every such curve was filed as active; the % refers to the signal ratio; note: potency is the fitted concentration of half-maximal effect). The method in brief: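 GR-bla HeLa cells carrying a GRE-driven beta-lactamase reporter, exposed to compounds for 18 h at 37 C. Reporter activation read as fluorescence after 2 h with LiveBLAzer B/G FRET substrate at room temperature.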
Glucocorticoid receptor (Homo sapiens), sequence (P04150 whole entry, looked up): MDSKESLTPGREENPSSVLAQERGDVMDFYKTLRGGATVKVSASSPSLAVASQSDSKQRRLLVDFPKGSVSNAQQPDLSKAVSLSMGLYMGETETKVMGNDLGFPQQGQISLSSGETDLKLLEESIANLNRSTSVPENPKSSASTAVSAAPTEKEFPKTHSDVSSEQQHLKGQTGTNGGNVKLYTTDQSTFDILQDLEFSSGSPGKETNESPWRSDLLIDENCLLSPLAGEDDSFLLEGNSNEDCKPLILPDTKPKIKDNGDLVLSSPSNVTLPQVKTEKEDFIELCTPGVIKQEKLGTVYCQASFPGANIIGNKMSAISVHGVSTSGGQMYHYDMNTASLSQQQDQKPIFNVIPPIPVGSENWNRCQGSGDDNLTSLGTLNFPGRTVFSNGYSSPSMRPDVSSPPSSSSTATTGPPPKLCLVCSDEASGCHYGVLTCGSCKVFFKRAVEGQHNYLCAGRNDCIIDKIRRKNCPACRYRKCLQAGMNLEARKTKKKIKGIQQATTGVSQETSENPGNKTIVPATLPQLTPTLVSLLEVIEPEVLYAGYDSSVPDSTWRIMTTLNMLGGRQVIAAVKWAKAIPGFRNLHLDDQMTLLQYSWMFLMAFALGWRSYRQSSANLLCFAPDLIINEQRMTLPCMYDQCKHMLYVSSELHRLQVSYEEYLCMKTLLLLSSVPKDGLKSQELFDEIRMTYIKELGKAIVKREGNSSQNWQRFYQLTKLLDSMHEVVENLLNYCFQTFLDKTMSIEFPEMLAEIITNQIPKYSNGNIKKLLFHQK

Assay [9] can be described thus: qHTS assay to identify small molecule antagonists of the glucocorticoid receptor (GR) signaling pathway - cell viability counter screen (AID 720693). Note: nearly all actives have a fitted effect of over 55% in size. Note: potency is the fitted concentration of half-maximal effect.
A short description of assay [10]: qHTS assay for identifying genotoxic compounds that show differential cytotoxicity against isogenic chicken DT40 cell lines with known DNA damage response pathways - wild type cell line (AID 743012). Note: nearly all actives have a fitted effect of over 60% in size. Note: potency is the fitted concentration of half-maximal effect. The method in brief:
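Wild-type DT40 cells (300/well) exposed to compounds for 40 hours at 37 C/5% CO2. Viability read by CellTiter-Glo luminescence after 30 min at room temperature.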

The nature of assay [11]: qHTS assay for identifying genotoxic compounds that show differential cytotoxicity against isogenic chicken DT40 cell lines with known DNA damage response pathways - Rad54/Ku70 mutant cell line (AID 743015). Note: nearly all actives have a fitted effect of over 60% in size. Note: potency is the fitted concentration of half-maximal effect.
The nature of assay [12]: qHTS assay for identifying genotoxic compounds that show differential cytotoxicity against isogenic chicken DT40 cell lines with known DNA damage response pathways - Rev3 mutant cell line (AID 743014). Note: nearly all actives have a fitted effect of over 55% in size. Note: potency is the fitted concentration of half-maximal effect.
Assay [13] is described as follows: qHTS assay to identify small molecule antagonists of the androgen receptor (AR) signaling pathway - cell viability counter screen (AID 743033; note: nearly all actives have a fitted effect of over 45% in size).
Assay [14] has as its target Androgen receptor (Homo sapiens) (UniProt P10275). The assay can be described thus: qHTS assay to identify small molecule agonists of the androgen receptor (AR) signaling pathway (AID 743036; active = well fitted activation curve with a large enough effect in the signal ratio in the repeat runs, with a control signal flat, not every such curve was filed as active; the % refers to the signal ratio; note: potency is the fitted concentration of half-maximal effect). The method in brief:
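HEK293 cells stably carrying a UAS-driven beta-lactamase reporter (GeneBLAzer AR-UAS-bla-GripTite) were plated at 2,000 cells/well, rested 4 h at 37C, then exposed to compounds in DMSO for 16 h. LiveBLAzer B/G FRET substrate was added for 2 h at room temperature; fluorescence read.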

For assay [15] the target is unchanged. Kind of assay: qHTS assay to identify small molecule agonists of the androgen receptor (AR) signaling pathway using the MDA cell line (AID 743040; note: nearly all actives have a fitted effect of over 20% in size; note: potency is the fitted concentration of half-maximal effect). The method in brief: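 Human breast carcinoma MDA-kb2 reporter cells (MMTV-luc, AR/GR elements) were treated for 16 h at 37C in 0% CO2 following a 5 h settling period. Signal was quantified by ONE-Glo luminescence.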

Assay [16] has the same target. Kind of assay: qHTS assay to identify small molecule antagonists of the androgen receptor (AR) signaling pathway using the MDA cell line (AID 743042; note: nearly all actives have a fitted effect of over 55% in size; note: potency is the fitted concentration of half-maximal effect). The method in brief: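 MDA-kb2 breast carcinoma cells carrying MMTV-luciferase (AR/GR responsive) were co-treated with compounds and the agonist R1881 for 16 h at 37C. Inhibition read as ONE-Glo luminescence; CellTiter-Fluor fluorescence measured in parallel for cytotoxicity.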

A short description of assay [17]: qHTS assay to identify small molecule antagonists of the thyroid receptor (TR) signaling pathway - cell viability counter screen (AID 743064). Note: nearly all actives have a fitted effect of over 50% in size. Note: potency is the fitted concentration of half-maximal effect. The method in brief:
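GH3.TRE-Luc rat pituitary cells carrying a TRE-luciferase reporter were treated with compound plus 1 nM T3 (final) for 23.5 h at 37 °C. Viability was then read in the same wells by CellTiter-Fluor fluorescence after a further 30 min.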

The nature of assay [18]: qHTS assay to identify small molecule antagonists of the androgen receptor (AR) signaling pathway using the MDA cell line - cell viability counter screen (AID 743041; note: nearly all actives have a fitted effect of over 45% in size). The method in brief:
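Same-well cytotoxicity was assessed by CellTiter-Fluor in MDA-kb2 AR-luc cells after 16 h of compound treatment under R1881 agonism.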

In assay [19] the target is Glucocorticoid receptor (Homo sapiens) (UniProt P04150). The assay can be described thus: qHTS assay to identify small molecule antagonists of the glucocorticoid receptor (GR) signaling pathway (AID 720692; active = well fitted inhibition curve with a large enough effect in the signal ratio in the repeat runs, not every such curve was filed as active; the % refers to the signal ratio; note: potency is the fitted concentration of half-maximal effect). In a few lines: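 GR-bla HeLa cells carrying a GRE-driven beta-lactamase reporter received compound after 4 h plating, then dexamethasone (5 nM final). After 18 h at 37C, the FRET substrate was loaded for 2 h at room temperature and fluorescence read.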
% is set by controls: 0 for no effect and ±100 for the full control effect.

Androgen receptor (Homo sapiens), sequence (P10275 whole entry, looked up): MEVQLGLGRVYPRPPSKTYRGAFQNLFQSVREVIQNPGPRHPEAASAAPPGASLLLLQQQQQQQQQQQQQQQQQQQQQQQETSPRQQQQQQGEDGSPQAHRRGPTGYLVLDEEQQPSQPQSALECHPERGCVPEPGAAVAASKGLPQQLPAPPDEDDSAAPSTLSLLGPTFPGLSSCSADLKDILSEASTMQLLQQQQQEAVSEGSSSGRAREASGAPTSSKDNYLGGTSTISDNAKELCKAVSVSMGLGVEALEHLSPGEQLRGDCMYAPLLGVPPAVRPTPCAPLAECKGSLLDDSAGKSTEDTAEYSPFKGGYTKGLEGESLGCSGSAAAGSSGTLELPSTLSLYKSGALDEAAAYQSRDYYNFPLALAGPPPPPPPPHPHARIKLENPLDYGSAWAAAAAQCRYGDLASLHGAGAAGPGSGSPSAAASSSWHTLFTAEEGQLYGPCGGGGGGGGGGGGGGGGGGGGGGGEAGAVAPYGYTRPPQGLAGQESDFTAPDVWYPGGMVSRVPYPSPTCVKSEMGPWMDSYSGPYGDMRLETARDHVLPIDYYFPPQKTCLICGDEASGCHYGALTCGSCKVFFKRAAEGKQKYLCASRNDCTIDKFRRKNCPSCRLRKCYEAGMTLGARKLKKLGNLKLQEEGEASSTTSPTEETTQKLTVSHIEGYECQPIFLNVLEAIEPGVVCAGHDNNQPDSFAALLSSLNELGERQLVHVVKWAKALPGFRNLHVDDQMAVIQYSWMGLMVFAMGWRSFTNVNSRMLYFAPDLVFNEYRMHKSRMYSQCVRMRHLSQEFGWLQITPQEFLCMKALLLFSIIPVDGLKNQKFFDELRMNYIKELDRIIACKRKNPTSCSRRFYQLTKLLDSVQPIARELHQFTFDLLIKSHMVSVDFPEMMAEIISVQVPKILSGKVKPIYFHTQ

With `Cc1oc(C)c(C(=O)Nc2ccccc2)c1C`, the compound was classed as inactive in [1], in [2], in assay [3], in assay [4] and in [6]. Besides, the Potency entry in assay [5], in assay [7], in assay [8] and in assay [9] was “inactive” throughout. The Potency in assay [10] and in [11] was 13.7 µM (active) throughout.
On to `O=C(O)c1snc(Cl)c1Cl`, for which the call in [1], in assay [2], in assay [3], in assay [4] and in [6] was inactive. The Potency result in assay [5], in [7], in [8], in assay [9] and in [13] was “inactive” each time. The Potency in assay [10], in [12] and in assay [11] was 61.1 µM (active) each time.
As for `ON(Cc1ccccc1)Cc1ccccc1`, the outcome in assay [1], in assay [2], in assay [3], in assay [4] and in assay [6] was inactive. For the same compound, the Potency entry in [5], in [7], in assay [8], in assay [10], in assay [11] and in assay [13] was “inactive” each time. Moreover, the Potency entry in [14], in assay [15], in assay [16] and in [17] was “inactive” throughout.
Consider `CCCCN(CCCC)C(=S)SSC(=S)N(CCCC)CCCC`, for which the call in [1], in assay [2], in [3], in assay [4] and in assay [6] was inactive. The Potency result in [5], in assay [7], in assay [12], in [11] and in [18] was “inactive” each time.
Turning to `OC(CCCN1CCCCC1)(c1ccccc1)c1ccccc1`, the call in assay [1], in [2], in assay [3], in assay [4] and in [6] was inactive. The Potency result in [5], in [7], in [9], in assay [13], in assay [14] and in [15] was “inactive” throughout. For the same compound, the Potency entry in assay [18] and in assay [16] was “inactive” each time. Also, the Potency in assay [10] was 13.3 µM (active); in [11] it was 29.8 µM (active).
Turning to `CC#N`, the call in assay [1], in [3], in assay [4] and in [6] was inactive. Further, the Potency result in [5], in assay [7], in assay [8], in assay [19], in [9] and in assay [10] was “inactive” throughout. The Potency result in assay [12], in assay [11], in assay [13] and in assay [18] was “inactive” each time.
With `CCCCC1C(=O)N(c2ccccc2)N(c2ccc(O)cc2)C1=O` (stereo not drawn), in assay [1], the fluorescence, % of fluorescein was -0.124% [at 18.6 µM]. Also, in [2], the activity change is -0.39% [at 18.6 µM]. Also, the values for the fluorescence, % of fluorescent control in assay [3], in assay [5] and in assay [7] were 0.0102% [at 18.6 µM], -0.111% [at 18.6 µM] and -0.0848% [at 18.6 µM], respectively. In addition, in [4], the fluorescence, % of Rose Bengal is -0.239% [at 18.6 µM]. Moreover, the fluorescence, % of fluorescein control in assay [6] was -0.17% [at 18.6 µM]. Moreover, the Potency result in assay [8], in [9] and in assay [15] was “inactive” in each case. Moreover, the Potency in assay [10] is 3.2 µM (active); in assay [12], 5.69 µM (active); in assay [11], 5.07 µM (active); in assay [16], 12.7 µM (active); in assay [17] it was 3.59 µM (active).
Turning to `CC(=O)[C@H]1CC[C@H]2[C@@H]3C[C@H](C)C4=CC(=O)CC[C@]4(C)[C@H]3[C@@H](O)C[C@]12C`, the fluorescence, % of fluorescein in assay [1] is 0.123% [at 18.6 µM]. The activity change in assay [2] was -0.0137% [at 18.6 µM]. In addition, the fluorescence, % of fluorescent control in assay [3] is -0.395% [at 18.6 µM]; in [5] it was 0.0471% [at 18.6 µM]; in assay [7], 0.0065% [at 18.6 µM]. Moreover, in assay [4], the fluorescence, % of Rose Bengal was -0.145% [at 18.6 µM]. For the same compound, the fluorescence, % of fluorescein control in assay [6] is 0.189% [at 18.6 µM]. The Potency in [8] is 0.0323 µM (active); in assay [10] it was 9.02 µM (active); in assay [14], 0.0129 µM (active); in assay [15], 0.0285 µM (active). The Potency result in [9], in assay [13], in assay [16] and in assay [17] was “inactive” in each case.
With `CO[C@@]12[C@H](COC(N)=O)C3=C(C(=O)C(C)=C(N)C3=O)N1C[C@@H]1N[C@@H]12`, the compound was classed as inactive in assay [1], in assay [2], in assay [3], in assay [4] and in assay [6]. The Potency result in [5], in assay [7], in assay [8] and in assay [13] was “inactive” throughout. Further, the figures for the Potency in assay [19], in [9] and in [17] were 21.3 µM (active), 23.9 µM (active) and 2.37 µM (active), respectively.
In the case of `COC(=O)CC(=O)C(C)(C)C`, the compound was classed as inactive in [1], in assay [2], in assay [3], in assay [4] and in [6]. In addition, the Potency result in assay [5], in [8], in assay [19], in assay [9], in assay [10] and in [13] was “inactive” each time. For the same compound, the Potency entry in assay [17] is “inactive”. The Potency in assay [12] was 61.1 µM (active).
Consider `CC(=N\O)/C(C)=N/O`, for which the compound was called inactive in [1], in [3], in assay [4] and in assay [6]. Besides, the Potency entry in assay [5], in [7], in [9], in [13], in assay [18] and in assay [17] was “inactive” throughout.
